# Measurements taken from PubChem BioAssay (NCI).
# Compounds without any hit were thinned out: in the full panel of roughly 83,000, 20% have a hit.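 Values shown are percent growth following 48 h exposure of cells in 96-well plates to a single concentration of compound; below 10 was considered active.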 Values without a mark were called inactive. Activity calls are given as the source filed them.
# Experiments:
# Test in all cases: NCI-60 one-dose screen, 48 h (100 = growth as untreated, 0 = no growth, -100 = all killed)
# Details in all cases: 10 µM unless noted
# SK-MEL-2 melanoma = system: SK-MEL-2 melanoma
# EKVX NSCLC = system: EKVX NSCLC
# SN12C renal = system: SN12C renal
# UO-31 renal = system: UO-31 renal
# TK-10 renal = system: TK-10 renal
# ACHN renal = system: ACHN renal
# CAKI-1 renal = system: CAKI-1 renal
# A498 renal = system: A498 renal
# CCRF-CEM leukemia = system: CCRF-CEM leukemia
# MOLT-4 leukemia = system: MOLT-4 leukemia
# SR leukemia = system: SR leukemia
# RPMI-8226 leukemia = system: RPMI-8226 leukemia
# OVCAR-8 ovarian = system: OVCAR-8 ovarian
# OVCAR-5 ovarian = system: OVCAR-5 ovarian
# OVCAR-4 ovarian = system: OVCAR-4 ovarian
# SK-OV-3 ovarian = system: SK-OV-3 ovarian
# IGROV1 ovarian = system: IGROV1 ovarian
# OVCAR-3 ovarian = system: OVCAR-3 ovarian
# HS 578T breast = system: HS 578T breast
# NCI/ADR-RES ovarian = system: NCI/ADR-RES ovarian
SMILES,growth (SK-MEL-2 melanoma),growth (EKVX NSCLC),growth (SN12C renal),growth (UO-31 renal),growth (TK-10 renal),growth (ACHN renal),growth (CAKI-1 renal),growth (A498 renal),growth (CCRF-CEM leukemia),growth (MOLT-4 leukemia),growth (SR leukemia),growth (RPMI-8226 leukemia),growth (OVCAR-8 ovarian),growth (OVCAR-5 ovarian),growth (OVCAR-4 ovarian),growth (SK-OV-3 ovarian),growth (IGROV1 ovarian),growth (OVCAR-3 ovarian),growth (HS 578T breast),growth (NCI/ADR-RES ovarian)
O=S(=O)(NCCNc1cc(-c2cn(-c3ccccc3)nc2-c2cccc(O)c2)ccn1)c1ccc(C(F)(F)F)cc1,56.2%,52.3%,33.9%,-39.8% (active),59.9%,18.3%,-1.88% (active),52.6%,16.9%,4.81% (active),-23.1% (active),18.5%,48.3%,62.7%,39%,54%,43.3%,49.2%,48.6%,43.4%
Cc1ccsc1-c1ccc2c(c1)COC2(CCCN(C)C)c1ccc(F)cc1 (stereo unspecified),85.4%,65.6%,56.7%,39.3%,73.7%,62.1%,38.4%,86.3%,39%,27.3%,-4.74% (active),19%,71.9%,72.1%,54.4%,79.1%,26.6%,67.2%,49%,72.4%
C=C(C)[C@@H]1CC[C@]2(c3nnc(-c4ccncc4)o3)CC[C@]3(C)[C@H](CC[C@@H]4[C@@]5(C)CCC(=O)NC(C)(C)[C@@H]5CC[C@]43C)[C@@H]12,111%,95.1%,91.8%,76.6%,143%,98.7%,51.1%,99.3%,95%,85.6%,78.3%,81.4%,92.6%,112%,89.5%,100%,92.3%,44.6%,95.8%,97.5%
CC(C)=CCC[C@](C)(O)[C@H]1CC[C@]2(C)[C@@H]1CC[C@@H]1[C@@]3(C)C/C(=C/c4cccc([N+](=O)[O-])c4)C(=O)C(C)(C)[C@@H]3CC[C@]12C,115%,92.6%,81.1%,69.3%,128%,98.9%,51.9%,92.6%,76.3%,67.5%,72.7%,59.9%,77.5%,94.1%,82.5%,109%,107%,89.7%,93.3%,101%
O=C(/C(=C(\C(=O)c1ccccc1)c1ccccc1)c1ccccc1)c1ccccc1,81.5%,40.5%,62.5%,63.3%,86.8%,39.5%,57.8%,79.9%,16.2%,-7.63% (active),31.6%,18.7%,41.6%,100%,55.8%,82.5%,69%,40.8%,76.6%,45.4%
COc1cccc(-c2nn(-c3ccccc3)cc2-c2ccnc(NCCCNS(=O)(=O)c3cccc(F)c3)c2)c1,4% (active),45.1%,32.3%,9.64% (active),36.9%,19.4%,32.4%,30.4%,11.4%,-3.37% (active),-7.52% (active),14.3%,12.1%,61.3%,34%,40.9%,29.6%,46.5%,32%,12.7%
NC1=NN=C2N(N)C(=O)c3cnn(-c4ccccc4)c3N2c2nc(-c3ccccc3)cc(-c3ccccc3)c21,104%,96.7%,97%,78.3%,116%,101%,86.8%,114%,96.7%,91.6%,103%,93.5%,102%,104%,82.8%,93.2%,89%,116%,101%,92.1%
CN(C)c1ccc(C(=O)c2ccc(N(C)C)c(N)c2)cc1N,61.6%,50.9%,49.7%,64.9%,67.3%,50.5%,41%,25%,36.4%,24.4%,7.86% (active),60.4%,41.6%,75.7%,47%,24.6%,72.8%,-31% (active),7.6% (active),-14% (active)
CC(=O)Cc1nsc(NC(=O)c2ccoc2COc2ccccc2)n1,107%,91.1%,90.2%,77.1%,107%,99.7%,99.8%,97.4%,93.2%,106%,104%,88.6%,103%,94.1%,103%,111%,95.9%,111%,107%,99.1%
N#C/C(=C\c1ccc(-c2cccc(C(F)(F)F)c2)o1)c1nc(-c2ccco2)cs1,103%,43%,89.2%,62.8%,49.1%,87.2%,87.1%,104%,93.7%,93%,99.6%,45.8%,99.8%,60.2%,16.8%,112%,57.5%,100%,102%,97.1%
Cn1c2ccccc2c2c3c(c4c5cccnc5[nH]c4c21)C(=O)N(O)C3=O,97.5%,85.9%,22.6%,31%,97.4%,17.8%,24%,109%,13.2%,0.301% (active),11.4%,39.6%,45.5%,104%,71.3%,37.5%,45.1%,54.7%,110%,57.2%
CC1(C)CC[C@]2(C(=O)Nc3ccccn3)CC[C@]3(C)C(=CC[C@@H]4[C@@]5(C)C/C(=C/c6ccncc6)C(=O)C(C)(C)[C@@H]5CC[C@]43C)[C@@H]2C1,63.3%,39.3%,34.4%,36.9%,77.4%,-11.9% (active),40.4%,-17.2% (active),25.4%,11.6%,8.26% (active),-0.291% (active),41.5%,75.5%,17.1%,71.8%,50.6%,12.6%,56.7%,51.3%
Cc1cc2nc3c4cc([N+](=O)[O-])cc([N+](=O)[O-])c4n(CCN(C)C)c3nc2cc1C,108%,82.7%,59.7%,40.4%,117%,35.5%,49.6%,97%,63.1%,31.3%,5.05% (active),67.5%,61.4%,87.8%,90.8%,90.2%,60.2%,92.6%,90.2%,57.8%
Cc1nc([P+](c2ccccc2)(c2ccccc2)c2ccccc2)c(Sc2sc(-c3ccccc3)nc2[P+](c2ccccc2)(c2ccccc2)c2ccccc2)o1,3.95% (active),14.8%,7.4% (active),20.9%,38.7%,17.3%,15.4%,-9.69% (active),18.4%,13%,18.6%,-7.25% (active),8.83% (active),41.3%,-1.77% (active),-12.2% (active),10.3%,-1.45% (active),14%,75%
CC(=O)O[C@H]1CC[C@]2(C)[C@H]3C(=O)C=C4[C@@H]5C[C@](C)(C(=O)N6CCCNCC6)CC[C@]5(C)CC[C@@]4(C)[C@]3(C)CC[C@H]2C1(C)C,96.2%,54.8%,-82.1% (active),-85.5% (active),-14.3% (active),-100% (active),-99.3% (active),74.1%,-31.5% (active),-23.6% (active),-17.3% (active),-32.3% (active),-24.6% (active),8.24% (active),-5.14% (active),,-80.5% (active),-86.4% (active),96.2%,-41.6% (active)
Cc1cc(C)c(NC(=O)c2sc3nc4c(cc3c2N)CCCC4)c(C)c1,16.8%,76.7%,50%,62.1%,64.7%,55.8%,53.1%,12.7%,20.4%,29.9%,7.8% (active),55.2%,62.3%,90.8%,60.9%,51.3%,,18.1%,46.2%,18.4%
O=[N+]([O-])c1cc(S(=O)(=O)c2ccc(F)c([N+](=O)[O-])c2)ccc1F,112%,117%,108%,86.1%,119%,97.1%,109%,107%,46.2%,23.2%,9.57% (active),6.35% (active),80.9%,122%,112%,117%,,101%,80.6%,108%
C=C(C)[C@@H]1CC[C@]2(C(=O)O)CC[C@]3(C)[C@H](CC[C@@H]4[C@@]5(C)C/C(=C/c6ccc(OC)cc6)C(=O)C(C)(C)[C@@H]5CC[C@]43C)[C@@H]12,38.1%,9.53% (active),18%,12.6%,24.5%,19.6%,23.8%,49.6%,24%,15.3%,30.9%,15.5%,23.2%,49.3%,26.8%,25%,,16.5%,49.9%,17.7%
